In the library only some 4% were active in any assay of this set; here they are far more common.
TRPM1 prom inh: inhibitors of MITF-driven TRPM1 promoter in melanoma cells; inhibition, % at 12.5 µM; 330,000 tested, 0.83% active; SK-MEL-5 TRPM1 promoter luciferase, 24 h;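 active means mean inhibition across replicates of 60% or more, whatever share of single replicates reaches that level; inconclusive means some that reach 60%, reason not given; inactive means mean inhibition across replicates below 60%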
EBV LMP1 NFkB: Epstein-Barr LMP1 NF-kappaB reporter inhibition | LMP1-induced NF-kappaB luciferase reporter cells, luminescence | inhibition, % at 12.5 µM | 350,000 tested, 0.69% active | AID 504558; in the data active means inhibition above about 41%; inconclusive means no clear call, values can overlap the other calls;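 further: 0% = neutral control wells and 100% = reference inhibitor control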
TWEAK Fn14 block: blocks TWEAK-Fn14 interaction in a reporter cell assay; 360,000 tested, 2% active; TWEAK-stimulated Fn14 reporter cells, luciferase luminescence, 8 h; AID 1159606; inhibition, % at 10 µM; in the data active means inhibition above about 50%
TROY NFkB inh: inhibitors of TROY-dependent NF-kB signaling | inhibition, % at 10 µM | Q293 LMP1-TROYcd NF-kB luciferase reporter, 4 h | AID 1347056 | 360,000 tested, 0.98% active;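 active means compounds whose plate-normalised and pattern-corrected inhibition of the luciferase reporter signal at the single screening dose is 50% or more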
Peg3 promoter: reduces Peg3 promoter-driven luciferase expression in HeLa | HeLa PEG-Prom luciferase reporter, luminescence, overnight | inhibition, % at 20 µM | AID 588405 | 360,000 tested, 1.7% active;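 active means inhibition of at least 50% at 20 µM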
HIF-2a inh: blocks HIF-2a reporter activity; 786-0 RCC cells HIF-2a reporter, luciferase luminescence, overnight; inhibition, % at 18.8 µM; 360,000 tested, 0.72% active;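 active means inhibition of the luminescence signal of 40% or more relative to plate controls, in a single-dose primary screen at 18.75 µM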
Mdm2-MdmX confirm: confirmation of inhibitors of human Mdm2/MdmX interaction, set 2; shares compounds with HIF-2a inh; SaOS-2 split-luciferase Mdm2/MdmX complementation, luminescence; inhibition, % at 8 µM; 740 tested, 99% active;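 active means mean inhibition of the luminescence signal across two replicates at or above 26 percent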
Target sequence (O15151 whole entry, looked up): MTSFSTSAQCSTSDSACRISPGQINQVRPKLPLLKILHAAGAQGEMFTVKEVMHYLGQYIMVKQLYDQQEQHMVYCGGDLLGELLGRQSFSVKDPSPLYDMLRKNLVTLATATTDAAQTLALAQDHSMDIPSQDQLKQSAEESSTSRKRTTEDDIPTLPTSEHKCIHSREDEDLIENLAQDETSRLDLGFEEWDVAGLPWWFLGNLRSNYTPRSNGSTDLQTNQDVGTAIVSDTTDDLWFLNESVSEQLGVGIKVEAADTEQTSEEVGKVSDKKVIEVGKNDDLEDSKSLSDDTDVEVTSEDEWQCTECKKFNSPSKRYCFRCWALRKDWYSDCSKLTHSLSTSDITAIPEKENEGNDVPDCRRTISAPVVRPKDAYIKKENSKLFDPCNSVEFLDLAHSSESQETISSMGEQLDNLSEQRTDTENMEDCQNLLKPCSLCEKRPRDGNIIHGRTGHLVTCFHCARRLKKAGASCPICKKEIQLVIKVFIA
Target sequence (Q00987 whole entry, looked up): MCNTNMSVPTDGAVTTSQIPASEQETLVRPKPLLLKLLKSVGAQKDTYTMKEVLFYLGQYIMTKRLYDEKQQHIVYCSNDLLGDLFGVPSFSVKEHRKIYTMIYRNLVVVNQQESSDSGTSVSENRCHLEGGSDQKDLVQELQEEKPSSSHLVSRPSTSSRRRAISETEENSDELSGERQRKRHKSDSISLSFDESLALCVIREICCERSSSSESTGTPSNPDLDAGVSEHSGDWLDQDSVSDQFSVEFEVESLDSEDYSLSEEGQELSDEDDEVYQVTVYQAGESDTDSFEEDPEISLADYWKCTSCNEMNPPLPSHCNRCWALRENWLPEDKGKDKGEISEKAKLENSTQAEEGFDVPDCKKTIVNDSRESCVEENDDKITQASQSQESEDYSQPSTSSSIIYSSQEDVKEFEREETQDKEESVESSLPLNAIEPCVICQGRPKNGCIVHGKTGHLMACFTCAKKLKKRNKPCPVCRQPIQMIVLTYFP
HIF-2a inh conf: HIF-2a inhibition, single concentration confirmation | shares compounds with HIF-2a inh | 786-0 RCC cells, HIF-2a luciferase reporter luminescence, overnight | inhibition, % at 18.8 µM | 1,800 tested, 56% active | AID 651580;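 active means mean inhibition across four replicates of at least 40 percent at the single tested concentration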
HIF-1a cs: counter-screen for HIF-2a inhibitors: HIF-1a inhibition in MiaPaCa-2 cells | MiaPaCa-2 HIF-1a luciferase reporter, desferoxamine, overnight | inhibition, % at 18.8 µM | shares compounds with HIF-2a inh | AID 651589 | 1,800 tested, 72% active;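 active means mean inhibition of the reporter signal across four replicates at the single tested dose of 50% or more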
Active calls of the source: *; ? = inconclusive; / = no result shown.

SMILES | TRPM1 prom inh | EBV LMP1 NFkB | TWEAK Fn14 block | TROY NFkB inh | Peg3 promoter | HIF-2a inh | HIF-2a inh conf | HIF-1a cs | others
COc1ccc(/C=N/Nc2cc(C)nc3ccc(OC)cc23)c(OC)c1 | 85* | 70* | 86* | 82* | 107* | 92* | / | / | Mdm2-MdmX confirm=103*
COc1ccc(NC(=O)c2cccc(N3C(=O)C4C5C=CC(C6CC56)C4C3=O)c2)cc1 (stereo not drawn) | 7 | 12 | 2 | 13 | 15 | 11 | / | /
CC(=O)c1c(C)[nH]c(C(=O)NCCc2c[nH]c3ccccc23)c1C | -19 | -24 | 5 | -28 | -123 | -154 | / | /
N#Cc1ccccc1COc1ccc(/C=C/C(=O)O)cc1 | 55 | 25 | 74* | 29 | 10 | 87* | 89* | 56*
O=[N+]([O-])c1cc(S(=O)(=O)N2CCCCCC2)ccc1Cl | 38 | -4 | -6 | 18 | 69* | 40* | 29 | 68*
COc1cc(OCc2ccccc2)c(C(=O)/C=C/c2ccc3c(c2)OCO3)c(OC)c1OC | -9 | -13 | 27 | -14 | 39 | 52* | 40* | 53*
CCOC(=O)C1=CNS(=O)(=O)NC1c1ccc(C[C@H](NC(=O)CNC(=O)CCc2ccccc2)C(N)=O)cc1 (stereo partly drawn) | -7 | -1 | -6 | 1 | 2 | 4 | / | /
COc1cc(Cn2c3ccc(NC(=O)CC(C)(C)C)cc3c(=O)n2C)ccc1F | / | / | -3 | -11 | 0 | 3 | / | /
COc1ccc(C(CNC(=O)c2cccc(NS(=O)(=O)c3ccc(Br)cc3)c2)N(C)C)cc1 (stereo not drawn) | -3 | -8 | 15 | -29 | 15 | 0 | / | /
Cc1ccc(CNC(=O)c2cc3c(=O)n4ccccc4nc3n(Cc3ccco3)c2=N)cc1 | 10 | -3 | 41 | 30 | -8 | 3 | / | /
Cc1ccc(S(=O)(=O)N2CCOCC2)cc1NC(=O)CN1CCN(c2ccc(O)cc2)CC1 | 43 | 5 | 78* | 49 | 45 | 46* | 44* | 98*
O=C(C[n+]1ccccc1)N/N=C/c1c(F)cccc1Cl | -5 | 2 | 7 | 2 | -2 | 6 | / | /
O=C(Nc1ccc(NC(=O)c2ccco2)nc1)c1cccc(F)c1 | -65 | -21 | 16 | -41 | -319 | -213 | / | /
CCOc1ccc(NC(=O)N(Cc2ccc(C)cc2)Cc2ccccn2)cc1 | -17 | 6 | -13 | -18 | 13 | 2 | / | /
O=S(=O)(CC(CN1CCCCC1)N1CCCCC1)c1ccc2ccccc2c1 (stereo not drawn) | 75* | 15 | 41 | -30 | 109* | 62* | 21 | 104*
Cc1cccc(CS(=O)(=O)c2ncc(Cl)c(C(=O)NCc3ccc4c(c3)OCO4)n2)c1 | ? | -2 | 89* | 69* | 103* | 62* | 49* | 47
Cc1cc(NC(=O)CCCS(=O)(=O)c2nc(-c3cccs3)cc(C(F)(F)F)n2)no1 | 95* | 0 | 60* | 66* | 106* | 94* | 56* | 104*
CC(C)(C)NC(=O)CSc1ncnc2c1nnn2Cc1ccccc1Cl | 11 | 0 | 21 | 29 | 31 | 48* | 22 | 15
CCOC(=O)CS(=O)(=O)c1nc(-c2ccccc2)cc(C(F)(F)F)n1 | 102* | ? | 35 | 39 | 105* | 89* | 82* | 65*
CCOc1cccc(NCc2cc3c(C(C)(C)C)nn(-c4ccccc4)c3[nH]c2=O)c1 | 6 | -17 | 20 | 4 | 5 | 3 | / | /
C=CCn1c(NCCc2ccccc2)nc2c1c(=O)n(C)c(=O)n2C | 9 | 37 | 46 | 38 | 13 | 24 | / | /
COC(=O)C(=Cc1ccccc1[N+](=O)[O-])C(=O)OC | 26 | -36 | 69* | 11 | 53* | 77* | 72* | 59*

Screens deposited in PubChem BioAssay by several laboratories.
